Compounds with a hit are over-represented: about 8.5% of the library has one in this group of screens.
NPSR antagonist = blocks cAMP signaling of the human neuropeptide S receptor; Q6W5P4; CHO-NPSR cells, cAMP TR-FRET, antagonist mode; Potency, µM (doses to about 38.3 µM), for the others: top-dose activity change, negative = inhibition, most hits filed as inhibitors; 220,000 compounds, 1% hits; AID 1461; active means well fitted curve in the direction sought with a large enough effect; inconclusive means small, poorly fitted or top-dose-only effect, or another doubt; inactive means no such curve, though single readings can be large; an effect the other way counts as inactive or inconclusive; further: potency means the concentration at half of the fitted maximal effect; nearly all actives have a fitted effect of over 50% in size
Sfp PPTase inh = Sfp phosphopantetheinyl transferase inhibition; Q9F4F7; Biochemical Sfp PPTase activity, qHTS; Potency, µM, for inactives: largest response in the series, negative = inhibition, most hits filed as inhibitors; 310,000 compounds, 3.5% hits; active means well fitted curve in the direction sought with a large enough effect; inconclusive means small, poorly fitted or top-dose-only effect, or another doubt; inactive means no such curve, though single readings can be large; an effect the other way counts as inactive or inconclusive;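 further: the enzyme is Sfp with the accession as filed and its product quenches rhodamine fluorescence; potency means the concentration at half of the fitted maximal effect; 0% = enzyme reaction without inhibitor and -100% = no enzyme wells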
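Reaction rates are the 30-min fluorescence difference (ex 525, em 598 nm) in wells containing 15 nM Sfp, 5 uM rhodamine-CoA and 12.5 uM BHQ-2-YbbR at pH 7.6 with 10 mM MgCl2.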
JMJD2E inh = inhibitors of human JMJD2E histone demethylase; B2RXH2; JMJD2E catalytic domain, FDH-coupled NADH fluorescence (FDH is formaldehyde dehydrogenase); Potency, µM (series often up to 57.1 µM), for the others: at the highest dose activity change, negative = inhibition, most hits filed as inhibitors; 230,000 compounds, 1.6% hits;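 further: potency means the concentration at half of the fitted maximal effect; 0% = wells with enzyme and -100% = buffer wells without enzyme; nearly all actives have a fitted effect of over 50% in size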
ALDH1A1 block = ALDH1A1 (human) enzyme inhibition. P00352. Purified ALDH1A1, NADH fluorescence, propionaldehyde substrate. Potency, µM (highest dose often 75.3 µM), for the others: at the highest dose activity, negative = inhibition, usual class: inhibitors. 220,000 compounds, 7.3% hits;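 further: potency means the concentration at half of the fitted maximal effect; plate controls were no enzyme wells and a reference inhibitor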
GoLoco inh red = RGS12 GoLoco-Gai1 interaction inhibition; 230,000 compounds, 0.44% hits; P63096; Gai1:RGS12 GoLoco peptide FP, rhodamine, 10 min; Potency, µM (top dose mostly 61.6 µM), without a hit: at the highest dose activity, negative = inhibition, most hits filed as inhibitors; active means well fitted inhibition curve with a large enough effect, not every such curve was filed as active; inactive means no such curve, though single readings can be large or run the other way; further: potency means the concentration at half of the fitted maximal effect; nearly all actives have a fitted effect of over 30% in size
Target sequence (P63096 whole entry, looked up): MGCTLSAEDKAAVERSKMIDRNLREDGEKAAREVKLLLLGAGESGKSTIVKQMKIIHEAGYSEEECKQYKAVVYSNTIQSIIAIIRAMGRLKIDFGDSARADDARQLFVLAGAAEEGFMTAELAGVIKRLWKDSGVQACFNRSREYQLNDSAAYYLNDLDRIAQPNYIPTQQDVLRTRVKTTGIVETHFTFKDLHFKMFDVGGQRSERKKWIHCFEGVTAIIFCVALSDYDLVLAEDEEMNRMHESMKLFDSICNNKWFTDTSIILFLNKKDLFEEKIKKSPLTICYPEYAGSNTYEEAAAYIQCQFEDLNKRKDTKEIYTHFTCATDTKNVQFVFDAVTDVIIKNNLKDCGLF
FBPA coupling cs = inhibits coupling enzyme system, counter-screen for aldolase hits; 290,000 compounds, 0.67% hits; AID 2472; coupling enzyme system counterscreen, AmpLite Red fluorescence; activity change, negative = inhibition, % at 58.2 µM, hits read low; in the data active means activity change below about -30%
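Counterscreen of the coupled detection system alone, without aldolase: glyceraldehyde-3-phosphate coupling enzymes plus AmpLite Red readout. Compounds at 57.5 uM final, 10 min RT preincubation, 20 min RT reaction, fluorescence 525/598 nm.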
* hit, by the source's call; [ ] = dose if it differs, or a comment. Unless noted, the call rests on the fitted dose curve; in most records, active means well fitted inhibition curve with a large enough effect (not every such curve was filed as active); inconclusive means small, poorly fitted or top-dose-only effect, or another doubt; inactive means no such curve, though single readings can be large or run the other way. Unless noted, on the % scale 0 is the no-effect control and ±100 the full control effect.

How did O=C(NS(=O)(=O)c1ccc(F)cc1)O[C@@H]1C(=O)c2cc(Br)ccc2O[C@H]1c1ccc2c(c1)OCO2 do in these assays?
Sfp PPTase inh: -10.4%; JMJD2E inh: 3.2%; ALDH1A1 block: inconclusive; GoLoco inh red: -2.6%; FBPA coupling cs: 1.2

Results for COc1ccc2cc(CN(Cc3ccco3)C(c3nnnn3C3CCCCC3)C(C)C)c(=O)[nH]c2c1 (stereo not given) ?
NPSR antagonist: -3.0%[46.1 µM]; Sfp PPTase inh: inconclusive; JMJD2E inh: -8.8%; ALDH1A1 block: 15.8µM*; GoLoco inh red: 6.4%; FBPA coupling cs: 0.8

What do the screens show for `CCCCC(=O)N(C)C`?
ALDH1A1 block: inconclusive; GoLoco inh red: 9.5%

How did COc1ccc(NC(=O)c2ccc3c(=O)n(CC4CCCO4)c(=S)[nH]c3c2)c(OC)c1 (stereo not given) do in these assays?
Sfp PPTase inh: -2.1%; FBPA coupling cs: 1.6

What do the screens show for `COc1cc2nc(=S)n(CCCN3CCOCC3)c(N)c2cc1OC`?
NPSR antagonist: 9.7%; Sfp PPTase inh: 50.1µM*; JMJD2E inh: -27.2%; ALDH1A1 block: -19.0%; GoLoco inh red: 1.7%; FBPA coupling cs: 0.4

How did O=C(COc1cccnc1[N+](=O)[O-])Nc1cccc(S(=O)(=O)N2CCCCC2)c1 do in these assays?
NPSR antagonist: 13.4%; Sfp PPTase inh: 2.8%; JMJD2E inh: -0.2%; ALDH1A1 block: inconclusive; GoLoco inh red: -13.8%; FBPA coupling cs: -0.6

What do the screens show for `CC(C)Cc1nc2oc3c(N4CCN(CCO)CC4)ncnc3c2c2c1CCCC2`?
NPSR antagonist: -12.2%[46.1 µM]; Sfp PPTase inh: -13.5%; JMJD2E inh: -8.7%; ALDH1A1 block: 7.94µM*; GoLoco inh red: 8.2%; FBPA coupling cs: -2.4

How did O=C(CSc1cn(Cc2ccccc2)c2ccccc12)Nc1nccs1 do in these assays?
NPSR antagonist: inconclusive; Sfp PPTase inh: -14.5%; JMJD2E inh: -4.8%; ALDH1A1 block: 14.1µM*; GoLoco inh red: -3.0%; FBPA coupling cs: 0.8

How did COc1cccc(C2C(C#N)=C(N)OC(C(C)(C)C)=C2C#N)c1 (stereo not given) do in these assays?
NPSR antagonist: -11.7%[46.1 µM]; Sfp PPTase inh: 4.6%; JMJD2E inh: -22.3%; ALDH1A1 block: -2.6%; GoLoco inh red: 2.0%; FBPA coupling cs: -29.2

What do the screens show for `CCC(=O)Nc1c(C#N)c2nc3ccccc3nc2n1-c1ccccc1C`?
NPSR antagonist: -9.5%; Sfp PPTase inh: -7.2%; JMJD2E inh: inconclusive; ALDH1A1 block: inconclusive; GoLoco inh red: -9.7%; FBPA coupling cs: -0.4

What do the screens show for `O=C(CCn1cccc(C(F)(F)F)c1=O)Nc1cccc(C(F)(F)F)c1`?
NPSR antagonist: 7.8%; Sfp PPTase inh: 12.0%; JMJD2E inh: -4.0%; GoLoco inh red: -1.6%; FBPA coupling cs: -0.7

How did O=C(NCC1CCCO1)c1ccc2c(c1)C(=O)N(C1CCCCC1)C2=O (stereo not given) do in these assays?
NPSR antagonist: -12.7%[46.1 µM]; Sfp PPTase inh: 11.7%; JMJD2E inh: 1.1%; ALDH1A1 block: 8.91µM*; GoLoco inh red: -1.6%; FBPA coupling cs: -3.9

How did CCCC1CCc2c(sc(N)c2C(N)=O)C1 (stereo not given) do in these assays?
NPSR antagonist: -8.3%[46.1 µM]; Sfp PPTase inh: inconclusive; JMJD2E inh: -14.4%; ALDH1A1 block: 10µM*; GoLoco inh red: 7.0%; FBPA coupling cs: -0.8

What do the screens show for `Cc1ccc(N2CC(C(=O)OCc3ccc([N+](=O)[O-])cc3)CC2=O)cc1` (stereo not given)?
NPSR antagonist: -8.0%[46.1 µM]; Sfp PPTase inh: 3.9%; JMJD2E inh: -2.8%; ALDH1A1 block: 11.2µM*; GoLoco inh red: -10.4%; FBPA coupling cs: 1.6

Results for COc1ccc(NC(=O)CN(C)C(=O)c2cccc(S(=O)(=O)N3CCN(Cc4ccccc4)CC3)c2)cc1 ?
Sfp PPTase inh: 50.1µM*

Results for Cc1cc(Br)cnc1NC(=S)Nc1ccc(F)cc1F ?
NPSR antagonist: 2.0%; Sfp PPTase inh: 0.6%; JMJD2E inh: -8.6%; ALDH1A1 block: inconclusive; GoLoco inh red: -9.4%; FBPA coupling cs: -0.7

What do the screens show for `O=C(O)c1cccc(NC(=S)NC(=O)c2cccc(OCc3ccccc3)c2)c1`?
Sfp PPTase inh: 5.2%; FBPA coupling cs: 9.1
